Screening results as filed in PubChem BioAssay.
RGS16-Gao = modulators of RGS16 binding to Galphao, primary screen, biochemical, human proteins, multiplexed bead flow cytometry; Regulator of G-protein signaling 16 (Homo sapiens) + Guanine nucleotide-binding protein …; AID 1441, 2008; binding response (% of control), % at 10 µM; actives 0.38% (n = 220,000); bead-based flow cytometry RGS16-Galphao binding, fluorescence; actives lie on both sides;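 also: Galphao activated by GDP with aluminum fluoride before binding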
RGS7-Gao = RGS7-Galphao binding modulators, primary screen, biochemical, multiplexed bead flow cytometry; actives 0.35% (n = 220,000); Guanine nucleotide-binding protein G(o) subunit alpha (Homo sapiens), P09471; binding response (% of control), % at 10 µM; actives lie on both sides; in the data active = binding response below about 49% or above about 150%; inconclusive = no clear call, values can overlap the other calls; inactive = in between;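 also: fluorescent Galphao held in activated GDP-AlF4 state binding bead-coupled RGS7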
Target sequence (P09471 whole entry, looked up): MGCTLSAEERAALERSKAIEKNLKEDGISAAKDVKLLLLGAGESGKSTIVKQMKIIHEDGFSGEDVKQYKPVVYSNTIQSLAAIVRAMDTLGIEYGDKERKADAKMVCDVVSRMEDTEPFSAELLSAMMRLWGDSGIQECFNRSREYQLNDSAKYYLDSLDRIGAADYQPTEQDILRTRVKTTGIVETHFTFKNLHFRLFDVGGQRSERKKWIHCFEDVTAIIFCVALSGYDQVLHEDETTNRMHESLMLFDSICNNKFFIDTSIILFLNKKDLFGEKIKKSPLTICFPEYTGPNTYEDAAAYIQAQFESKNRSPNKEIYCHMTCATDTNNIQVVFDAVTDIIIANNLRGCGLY
GSH bead fluor = compound fluorescence on glutathione beads, profiling panel, artefact control, biophysical, 488/530 nm, flow cytometry; GSH beads flow cytometry, compound fluorescence 488/530 nm; active compounds read high; actives 0.25% (n = 190,000); fluorescence (KMESF) at 10 µM; AID 1776, 2009; in the data active = fluorescence above about 89;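 also: glutathione beads carrying GST-tagged Bcl family fusion proteins plus one bare bead set; values are compound well signal with DMSO vehicle wells as background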
Avidin bead fluor = green autofluorescence of compounds with avidin beads – biophysical, 488/530 nm, flow cytometry, artefact control, profiling panel | fluorescence (KMESF) at 10 µM | actives 0.38% (n = 220,000) | compound fluorescence 488/530 nm; active compounds read high; in the data active = fluorescence above about 47
RGS8-Gao = RGS8-Galphao binding modulators, primary screen, biochemical, multiplexed bead flow cytometry; Guanine nucleotide-binding protein G(o) subunit alpha (Homo sapiens), P09471; actives lie on both sides; response (percent of control binding), % at 10 µM; actives 0.34% (n = 220,000); in the data active = response below about 60% or above about 140%; inactive = in between;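 also: Galphao activated as the GDP aluminium fluoride complex binding bead-coupled RGS8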
RGS4-Gao reg = modulators of RGS4 binding to Galphao, primary screen, biochemical, multiplexed bead flow cytometry. binding response (% of control), % at 10 µM. actives lie on both sides. actives 0.33% (n = 220,000). AID 1415, 2008; in the data active = binding response below about 49% or above about 150%; inactive = in between;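 also: fluorescent Galphao activated with aluminum fluoride binding bead-coupled RGS4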
RGS4-Gao HTS = modulators of RGS–Galpha-o binding, primary screen, biochemical, multiplexed beads, flow cytometry, RGS4/7/8/16/19 | shares compounds with RGS16-Gao | RGS4–Galpha-o binding response, % at 10 µM | actives 99% (n = 1,600) | multiplexed bead flow cytometry;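 also: fluorescently labeled Galpha-o bound to GDP with aluminium fluoride binding biotinylated RGS beads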
Biotin-avidin = disruption of biotin probe capture by avidin, counter-screen for RGS protein interaction modulators, biochemical, flow cytometry, bead-based | shares compounds with RGS16-Gao | streptavidin beads, fluorescein-biotin binding | 1,700 tested, under 10 active | inhibition, % at 10 µM;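 active = inhibition above 50%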;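 also: median green fluorescence of gated singlet beads compared with DMSO control wells; 0% = DMSO wells and 100% = complete loss of bead fluorescence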
RGS8-Gao confirm = RGS8-Galphao binding modulators, confirmation, biochemical, multiplexed bead flow cytometry, single concentration. shares compounds with RGS16-Gao. bead-based flow cytometry RGS8-Galphao binding, fluorescence; actives lie on both sides. binding response (% of control), % at 10 µM. actives 3% (n = 1,700). AID 1836, 2009; in the data active = binding response below about 72% or above about 130%; inactive = in between;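 also: Galphao activated as GDP AlF4 complex before binding bead RGS8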
RGS7-Gao single = RGS7-Galphao binding modulators, confirmation, biochemical, multiplexed bead flow cytometry, single concentration. bead-based flow cytometry RGS7-Galphao binding; actives lie on both sides. shares compounds with RGS16-Gao. response (percent of control binding), % at 10 µM. actives 7.8% (n = 1,700); in the data active = response below about 75% or above about 130%; inactive = in between;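 also: fluorescent Galphao activated with GDP and aluminum fluoride binding bead-coupled RGS7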
RGS16-Gao conf = modulators of RGS16-Galphao protein binding, confirmation, biochemical, single concentration, multiplexed bead flow cytometry. shares compounds with RGS16-Gao. bead-based flow cytometry; actives lie on both sides. response (% of control binding), % at 10 µM. actives 4% (n = 1,700). AID 1838, 2009; in the data active = response below about 74% or above about 130%; inactive = in between;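 also: Galphao activated as the GDP aluminium fluoride complex binding bead-coupled RGS16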
RGS4-Gao single = modulators of RGS4-Galphao protein binding, confirmation, biochemical, single concentration, multiplexed bead flow cytometry; shares compounds with RGS16-Gao; actives lie on both sides; binding response (% of control), % at 10 µM; actives 4% (n = 1,700); AID 1840, 2009; in the data active = binding response below about 74% or above about 130%; inactive = in between
RGS19-Gao conf = regulators of RGS19-Galphao binding, confirmation, biochemical, single point, multiplexed bead flow cytometry; shares compounds with RGS16-Gao; bead-based flow cytometry RGS19-Galphao binding; actives lie on both sides; response (percent of control binding), % at 10 µM; actives 5% (n = 1,700); in the data active = response below about 50% or above about 160%; inactive = in between;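 also: 100% = no compound control and 0% = blank background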
Target sequence (P09471 whole entry, looked up): as above
Target sequence (P49795 whole entry, looked up): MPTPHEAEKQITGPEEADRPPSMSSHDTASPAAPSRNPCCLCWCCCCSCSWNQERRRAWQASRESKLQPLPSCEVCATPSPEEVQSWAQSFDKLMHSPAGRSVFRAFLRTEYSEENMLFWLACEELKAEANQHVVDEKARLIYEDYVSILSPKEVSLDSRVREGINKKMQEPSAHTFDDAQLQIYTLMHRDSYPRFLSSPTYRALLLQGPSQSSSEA
The depositor's hits bear a star; ? = inconclusive; nt = no result shown; [ ] = dose if it differs, or a comment. Only some compounds are listed: those with a hit (about 1.2% of all), similar ones and a draw of the others. Unless noted, no rule for the calls is given here.

SMILES | RGS16-Gao | RGS7-Gao | GSH bead fluor | Avidin bead fluor | RGS8-Gao | RGS4-Gao reg | RGS4-Gao HTS | Biotin-avidin | RGS8-Gao confirm | RGS7-Gao single | RGS16-Gao conf | RGS4-Gao single | RGS19-Gao conf
Cc1ccc(NC2(c3nnnn3-c3c(C)cccc3C)CCCCC2)cc1 | 280.8*[activator] | 112.4 | 4 | 13 | 135.1 | 116.1 | 116.1* | -0.7 | 97.8 | 93.0 | 98.7 | 96.6 | 98.5
CS(=O)(=O)c1nc2ccccc2n1Cc1ccccc1 | nt | nt | 13 | nt | nt | nt | nt | -0.1 | 99.8 | 103.1 | 99.2 | 104.3 | 107.7
COc1ccc(NC(=O)c2ccc(COc3ccccc3Br)o2)cc1OC | 100.2 | 94.2 | 14 | 33 | 99.2 | 96.4 | nt | nt | nt | nt | nt | nt | nt
OC(CN1CCOCC1)c1ccc(F)cc1 (configuration not stated) | 101.9 | ? | 11 | 13 | 100.4 | 101.5 | nt | nt | nt | nt | nt | nt | nt
COc1ccc(N(CC(=O)Nc2ccc(OC)c(Cl)c2)S(=O)(=O)c2c(C)noc2C)cc1 | 227.2*[activator] | 116.0 | 16 | 9 | 140.8*[activator] | 116.2 | 116.2* | -1.7 | 101.1 | 101.5 | 103.7 | 101.9 | 96.6
C=CCn1c(SCC(=O)c2c(C)[nH]c3ccccc23)nnc1-c1ccncc1 | 97.5 | ? | 14 | 9 | 102.1 | 102.5 | nt | nt | nt | nt | nt | nt | nt
COc1ccccc1-c1nnc2n1N=C(c1ccc(O)c(O)c1)CS2 | 21.6 | 46.9* | 9 | 4 | 58.6* | 55.6 | 55.6* | -2.5 | 91.0 | 82.7 | 87.0 | 91.1 | 89.2
O=C(NCc1ccco1)c1ccc(S(=O)(=O)N2CCCc3ccccc32)cc1 | -44.4* | 88.5 | 43 | 0 | 77.3 | 79.8 | 79.8* | nt | nt | nt | nt | nt | nt
O=S1(=O)CCC(N=Cc2cc(Br)ccc2O)C1 (configuration not stated) | 147.3 | 151.3*[activator] | 35 | 49* | 103.4 | 111.8 | 111.8* | 1.0 | 104.2 | 95.0 | 111.4 | 98.4 | 137.2
CC(=O)Nc1cccc(NS(=O)(=O)c2ccccc2[N+](=O)[O-])c1 | 108.0 | 95.4 | 12 | 12 | 98.2 | 97.1 | nt | nt | nt | nt | nt | nt | nt
Cc1ccc(C(C(=O)NC(C)(C)C)N(Cc2ccccc2)C(=O)c2snc(C(N)=O)c2N)o1 (configuration not stated) | 92.2 | 161.5*[activator] | 10 | 128* | 91.5 | 109.8 | 109.8* | 1.6 | 103.5 | 98.8 | 104.5 | 100.3 | 104.6
COc1ccc([N+](=O)[O-])cc1NC(=O)c1cn(-c2ccc(C)c(C)c2)c(=O)c2ccccc12 | 100.6 | 100.6 | 11 | 8 | 98.5 | 101.3 | nt | nt | nt | nt | nt | nt | nt
CC(C)CCNC(=O)NC(=O)COC(=O)C1=COCCO1 | 9.2* | 17.2* | 17 | 2 | 13.2* | 21.0* | nt | -1.2 | 100.7 | 100.3 | 101.5 | 103.9 | 98.5
Cc1ccc(N2CN=c3s/c(=C\c4ccccn4)c(=O)n3C2)cc1 | 52.8 | 48.2* | 23 | 18 | 59.5* | 51.3 | 51.3* | -1.0 | 96.9 | 92.4 | 94.9 | 94.5 | 109.9
COC(=O)c1ccc(NC(=O)C2CCN(C(=O)c3cc(OC)c(OC)c(OC)c3)CC2)cc1 | nt | 137.3 | 35 | nt | nt | 276.4*[activator] | nt | -2.1 | 102.8 | 106.5 | 102.6 | 100.4 | 107.3
O=C(NNS(=O)(=O)c1ccc(F)cc1)c1ccc(S(=O)(=O)N2CCCCC2)cc1 | 112.3 | 100.5 | 8 | 4 | 100.5 | 103.0 | nt | nt | nt | nt | nt | nt | nt
Cc1c(N=Nc2c(-c3ccc([N+](=O)[O-])cc3)[nH]n(C(N)=S)c2=O)cccc1[N+](=O)[O-] | 105.2 | 99.4 | 8 | 20 | 102.4 | 101.4 | nt | nt | nt | nt | nt | nt | nt
CCOc1cc(/C=N/O)ccc1OCc1ccc([N+](=O)[O-])cc1 | 97.9 | 101.0 | 11 | 15 | 99.2 | 101.1 | nt | nt | nt | nt | nt | nt | nt
CCN1CC(CNCc2cn(-c3ccc(OC)cc3)nc2-c2ccccc2Cl)CC1=O (configuration not stated) | 43.2 | 38.9* | 16 | 2 | 56.8* | 48.2* | nt | 0.1 | 98.6 | 84.1 | 95.6 | 88.5 | 100.0
N#CCC(=O)Nc1ccc(C(F)(F)F)cc1N1CCOCC1 | 98.9 | ? | 13 | 11 | 101.0 | 99.2 | nt | nt | nt | nt | nt | nt | nt
O=c1c2cc(Cl)ccc2[nH]c(=S)n1Cc1cccs1 | 17.3* | 95.0 | 7 | 7 | 72.2 | 93.5 | 93.5* | -1.6 | 98.5 | 92.4 | 98.1 | 95.3 | 84.0
Cc1ccc(-c2nn(CC(=O)N3CCOCC3)c(=O)c3ccccc23)cc1S(=O)(=O)N(C)C | 152.2 | ? | nt | 62* | 115.8 | 163.3*[activator] | nt | 0.9 | 101.5 | 102.1 | 100.4 | 99.9 | 109.8
CC1(C)CNc2cc(N)ccc2S1 | 97.5 | ? | 9 | 11 | 98.7 | 99.7 | nt | nt | nt | nt | nt | nt | nt
Cc1noc(C)c1CSc1ncnc2sc(C)c(C)c12 | nt | nt | 46 | nt | 104.1 | 101.7 | nt | -0.8 | 102.1 | 98.2 | 101.5 | 102.8 | 95.7
